Results taken from PubChem BioAssay (Tox21).
Records with an inconclusive call do not appear. The source made the active and inactive calls. Unless noted, the call rests on the fitted dose curve.

Legend:
[1] = qHTS assay to identify small molecule antagonists of the vitamin D receptor (VDR) signaling pathway - cell viability counter screen (AID 743225; active means well fitted curve in the direction sought with a large enough effect in the repeat runs; an effect the other way counts as inactive or inconclusive; further: on the % scale 0 is the no-effect control and ±100 the full control effect; nearly all actives have a fitted effect of over 50% in size); conditions: VDR-bla HEK293T viability, CellTiter-Glo luminescence, 16 h; series mostly up to 61 µM
Procedure, shortened: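 Viability counter screen run in the same wells as the beta-lactamase reporter assay: HEK 293T VDR-UAS-bla cells, 16 h compound exposure at 37C with 3 nM (final) 1-alpha,25-dihydroxyvitamin D3. CellTiter-Glo luminescence, 30 min, room temperature.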

[2] = qHTS assay to identify small molecule agonists of the NFkB signaling pathway (AID 1159509; active means well fitted curve in the direction sought with a large enough effect in the signal ratio in the repeat runs, not every such curve was filed as active; the % refers to the signal ratio; further: on the % scale 0 is the no-effect control and ±100 the full control effect); conditions: NFkB-bla ME-180 cells, beta-lactamase FRET ratio, 5 h; series mostly up to 61 µM
Procedure, shortened: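 NFkB-bla ME-180 cells carry a beta-lactamase reporter under an NF-kB response element. They were plated overnight, then exposed to compounds for 5 h at 37 C. Read-out is LiveBLAzer FRET after 1.5 hr at room temperature (405 nm excitation; 460/530 nm emission).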

[3] = qHTS assay to identify small molecule agonists of the NFkB signaling pathway - cell viability counter screen (AID 1159515); conditions: NFkB-bla ME-180 viability, CellTiter-Glo luminescence, 5 h; series mostly up to 61 µM; further: on the % scale 0 is the no-effect control and ±100 the full control effect; nearly all actives have a fitted effect of over 55% in size
Procedure, shortened: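 Luminescence from CellTiter-Glo (30 min, room temperature) gives viability, measured in the same wells as the beta-lactamase reporter read. Cells were NFkB-bla ME-180, 2,000 per well, treated 5 hr with compounds.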

[4] = qHTS assay to identify small molecule agonists of the endoplasmic reticulum stress response signaling pathway (AID 1159516; active means well fitted activation curve with a large enough effect in the signal ratio in the repeat runs, not every such curve was filed as active; the % refers to the signal ratio; further: on the % scale 0 is the no-effect control and ±100 the full control effect); conditions: ESRE-bla HeLa, ER stress beta-lactamase reporter, 5 h; series mostly up to 61 µM
Procedure, shortened: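 Read-out is beta-lactamase cleavage of a FRET substrate (405 nm excitation; 460 and 530 nm emissions) in ESRE-bla HeLa cells after a 5 hr compound exposure at 37 C. Substrate incubation ran 2 hr at room temperature.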

[5] = qHTS assay to identify small molecule agonists of the endoplasmic reticulum stress response signaling pathway - cell viability counter screen (AID 1159517); conditions: ESRE-bla HeLa viability, CellTiter-Glo luminescence, 5 h; series mostly up to 61 µM;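 further: HeLa cells carrying an ER stress response element beta-lactamase reporter; on the % scale 0 is the no-effect control and ±100 the full control effect; nearly all actives have a fitted effect of over 50% in size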
Procedure, shortened: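 HeLa cells carrying an ESRE-driven beta-lactamase reporter receive compound for 5 hr at 37 C. Cell viability is then gauged with CellTiter-Glo by luminescence, 30 min at room temperature.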

[6] = qHTS assay to identify small molecule antagonists of the retinoid-related orphan receptor gamma (ROR-gamma) signaling pathway - cell viability counter screen (AID 1159520; active means well fitted curve in the direction sought with a large enough effect in the repeat runs; an effect the other way counts as inactive or inconclusive; further: on the % scale 0 is the no-effect control and ±100 the full control effect; nearly all actives have a fitted effect of over 50% in size); conditions: Tet-on RORgamma CHO cells viability, ATP luminescence, 16 h; series mostly up to 92.4 µM
Procedure, shortened: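 Cytotoxicity was read from cellular ATP (CellTiter-Glo luminescence) after 16 hr at 37 C with 1 uM doxycycline induction. The inducer was added 2 hr after compound transfer to Tet-on ROR gamma CHO cells.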

[7] = molecular target: Nuclear receptor ROR-gamma (Homo sapiens) (UniProt P51449); test: qHTS assay to identify small molecule antagonists of the retinoid-related orphan receptor gamma (ROR-gamma) signaling pathway (AID 1159521; active means well fitted curve in the direction sought with a large enough effect in the repeat runs; an effect the other way counts as inactive or inconclusive;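 further: CHO cells with doxycycline inducible ROR-gamma driving an RORE luciferase reporter; top concentration of the series differs between compounds; on the % scale 0 is the no-effect control and ±100 the full control effect; nearly all actives have a fitted effect of over 50% in size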); conditions: Tet-on RORgamma CHO cells, RORE-luciferase, 16 h; series mostly up to 92.4 µM
Procedure, shortened: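 Luminescence readout (ONE-Glo, 30 min RT) after 16 h doxycycline induction; loss of signal scored as antagonism. CHO cells with TET-inducible RORγ and RORE-LUC reporter; compounds added 2 h before 1 uM final doxycycline.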

[8] = qHTS assay to identify small molecule agonists of the AP-1 signaling pathway - cell viability counter screen (AID 1159525); conditions: ME-180 AP-1-bla cells viability, ATP luminescence, 5 h; series mostly up to 76.8 µM; further: nearly all actives have a fitted effect of over 55% in size
Procedure, shortened: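 Luminescent ATP readout (Cell Titer Glo, 30 min RT), normalised to DMSO and tetra n-octyl ammonium bromide controls. Cells were ME-180 AP-1-bla in 0.5% dialyzed FBS Opti-MEM, with a 5 h, 37 °C compound exposure.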

[9] = qHTS assay to identify small molecule agonists of the AP-1 signaling pathway (AID 1159526); conditions: ME-180 (cervical carcinoma) AP-1-bla reporter, beta-lactamase FRET ratio, 5 h; series mostly up to 76.8 µM; further: on the % scale 0 is the no-effect control and ±100 the full control effect
[10] = qHTS assay to identify small molecule agonists of the vitamin D receptor (VDR) signaling pathway - cell viability counter screen (AID 743224; active means well fitted curve in the direction sought with a large enough effect in the repeat runs; an effect the other way counts as inactive or inconclusive); conditions: VDR-bla HEK293T viability, CellTiter-Glo luminescence, 16 h; series mostly up to 62.6 µM
Procedure, shortened: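 Luminescence from CellTiter-Glo, read after 30 min at room temperature, reports viability of VDR-bla cells treated with compounds for 16 h at 37C in the wells used for the beta-lactamase FRET read.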

Cc1ccc(C(=O)C(=O)O)cc1C
inactive: outcome [1] | outcome [2] | outcome [3] | outcome [4] | outcome [5] | outcome [6] | outcome [7] | outcome [8] | outcome [9]

CCCCCCCCCCCCC
inactive: outcome [10] | outcome [1] | outcome [2] | outcome [3] | outcome [4] | outcome [5] | outcome [6] | outcome [8] | outcome [9]

CCCCC[Si](OCC)(OCC)OCC
inactive: outcome [1] | outcome [2] | outcome [3] | outcome [4] | outcome [5] | outcome [6] | outcome [7] | outcome [8] | outcome [9]

C=CCOC(=O)c1ccc(C(=O)OCC=C)c(C(=O)OCC=C)c1
inactive: outcome [1] | outcome [2] | outcome [3] | outcome [4] | outcome [5] | outcome [6] | outcome [7] | outcome [8] | outcome [9]

Cc1cccc(C(=O)O)c1[N+](=O)[O-]
inactive: outcome [1] | outcome [2] | outcome [3] | outcome [4] | outcome [5] | outcome [6] | outcome [7] | outcome [8] | outcome [9]

CCNC(=O)/C=C/c1cccc(Br)c1
inactive: outcome [1] | outcome [2] | outcome [3] | outcome [4] | outcome [5] | outcome [6] | outcome [7] | outcome [8] | outcome [9]

O=CO
inactive: activity change, negative = cytotoxicity [10] -15.6% [at 5.95 µM] | viability change, negative = cytotoxic [1] 3.57% [at 6.95 µM] | activation [2] -0.32% [at 6.95 µM] | activity, negative = cytotoxic [3] -18.4% [at 6.95 µM] | activation [4] -2.58% [at 6.95 µM] | activity change, negative = cytotoxicity [5] -1.24% [at 6.95 µM] | activity, negative = cytotoxicity [6] 0.77% [at 8.39 µM] | viability change, negative = cytotoxic [8] 1.49% [at 6.97 µM] | activation [9] 1.24% [at 6.97 µM]

CCCCCCCC[Si](OCC)(OCC)OCC
inactive: outcome [1] | outcome [2] | outcome [3] | outcome [4] | outcome [5] | outcome [6] | outcome [7] | outcome [8] | outcome [9]

CCCOC(=O)CCCCC(=O)OCCC
inactive: outcome [1] | outcome [2] | outcome [3] | outcome [4] | outcome [5] | outcome [6] | outcome [7] | outcome [8] | outcome [9]

CCN(CCO)c1cccc(C)c1
inactive: outcome [1] | outcome [2] | outcome [3] | outcome [4] | outcome [5] | outcome [6] | outcome [7] | outcome [8] | outcome [9]

CCOC(=O)OCC/C(SC(=O)OCC)=C(\C)N(C=O)Cc1cnc(C)nc1N
inactive: outcome [10] | outcome [2] | outcome [3] | outcome [4] | outcome [5] | outcome [6] | outcome [8] | outcome [9]

C/C=C(\C)C(=O)OCC/C=C\CC
inactive: outcome [1] | outcome [2] | outcome [3] | outcome [4] | outcome [5] | outcome [6] | outcome [7] | outcome [8] | outcome [9]

CCN(CCC#N)c1ccccc1
inactive: outcome [10] | outcome [1] | outcome [2] | outcome [3] | outcome [4] | outcome [5] | outcome [7] | outcome [8] | outcome [9]

O=C(O)/C=C/c1ccccc1
inactive: outcome [10] | outcome [1] | outcome [2] | outcome [3] | outcome [4] | outcome [5] | outcome [7] | outcome [8] | outcome [9]

COc1ccc(NS(=O)(=O)c2ccc(N)cc2)nn1
inactive: outcome [10] | outcome [1] | outcome [2] | outcome [3] | outcome [4] | outcome [5] | outcome [6] | outcome [8] | outcome [9]

CCCCC(C)C(=O)O (configuration not stated)
inactive: outcome [10] | outcome [2] | outcome [4] | outcome [5] | outcome [6] | outcome [7] | outcome [8] | outcome [9]

C=CCOc1c(Br)cc(Br)cc1Br
inactive: outcome [10] | outcome [1] | outcome [2] | outcome [3] | outcome [4] | outcome [5] | outcome [7] | outcome [8] | outcome [9]

COc1cc2c(Nc3ccc(Br)cc3F)ncnc2cc1OCC1CCN(C)CC1
inactive: outcome [10] | outcome [2] | outcome [3] | outcome [4] | outcome [5] | outcome [7] | outcome [8] | outcome [9]

CCCCCCCCCCCCCCCC(=O)NCCO
inactive: outcome [1] | outcome [2] | outcome [3] | outcome [4] | outcome [5] | outcome [6] | outcome [8] | outcome [9]
